This note sets out measurements from PubChem BioAssay AID449762 (Southern Research Specialized Biocontainment Screening …, 2010).

Hit rate of the full screen: of about 330,000 compounds, about 1,900 (0.58%) were called active. Inconclusive results (about 4%) are left out. Only a sample is shown. Potency and affinity values are given separately. A number with no mark means an inactive call. Cut-off read from the data, not from the text of the source: inconclusive = inhibition above about 70% without an active follow-up result; inactive = below that.

This assay is described as follows: M. tuberculosis growth inhibition, HTS (AID 449762).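 Note: bacterial growth assessed after seven days of incubation.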 Particulars: M. tuberculosis H37Rv growth inhibition, 7H9 media; at 25 µM; hits give high values.
By inhibition is commonly meant the change of the read-out against control, counted positive when it falls. On to `COc1ccc(N2C(=O)CCC2=O)cc1`, for which the inhibition was -16.1%.

Consider `CCOc1ccc(C(=O)NNC(=O)CN2C(=O)C3CC=CCC3C2=O)cc1OC` (stereo not given), for which the inhibition is 3.32%.

On to `CN(C(=O)COC(=O)c1cc(NS(=O)(=O)c2cc([N+](=O)[O-])ccc2Cl)ccc1O)C1CCCCC1`, for which the inhibition is 0.85%. The result for `CN(C(=O)COC(=O)c1ccc(Cl)cc1N)C1CCCCC1` reads -0.1%; that for `CCN(C(=O)COC(=O)CNC(=O)c1sc2ccccc2c1Cl)C1CCCCC1`, 39.4%.

Turning to `CC1CCCC(NC(=O)COC(=O)c2sc3ccccc3c2Cl)C1C` (stereo not given), the inhibition is -11.1%. On to `C=CCn1c(N)c(C(=O)N2CCOCC2)sc1=S`, for which the inhibition is -5.77%. Turning to `c1ccc(CCNc2ncnc3sccc23)nc1`, the inhibition was -8.28%. With `Cc1ccc(N2CC(C(=O)Nc3cccc(C(=O)NC4CC4)c3)CC2=O)cc1` (stereo not given), the inhibition is -1.62%. The figure for `C/C(=N\Nc1nncc2ccccc12)c1ccc(O)cc1` is 13.3%; for `COc1ccc(CC(=O)Oc2ccccc2C)cc1` it is 10.5%. With `CCN(CC)c1ccc(/C=N/NC(=O)c2ccc3nc[nH]c3c2)cc1`, the inhibition was 5.47%. Regarding `CNC(=O)COc1coc(CN2CCN(c3ccccc3)CC2)cc1=O`, the inhibition is -6.51%.

`CC(NC(=O)/C(=C\c1cccc([N+](=O)[O-])c1)NC(=O)c1ccco1)C(=O)O` (stereo not given): the inhibition is 2.24%.

For `CCOC(=O)c1c(NC(=O)c2cc(-c3cccc(O)c3)on2)sc(C(C)=O)c1C`, the inhibition was 2.98%. As for `Cc1oc2c(CN3CCCC(C)C3)c(O)ccc2c(=O)c1-c1ccccc1` (stereo not given), the inhibition is 0.44%. The figure for `CC1CCCCN1Cc1c(O)ccc2c(=O)c(-c3nc4ccccc4s3)coc12` (stereo not given) is 6.43%; for `Cc1cccc(-n2nnnc2SCC(=O)N(CC(C)C)c2c(N)n(CC(C)C)c(=O)[nH]c2=O)c1` it is 1.22%. In the case of `CC(C)Cc1nc2oc3c(NCC(C)O)ncnc3c2c2c1CCCC2` (stereo not given), the inhibition is 2.05%. Turning to `CC(C)Cc1nc2oc3c(Cl)ncnc3c2c2c1CCCC2`, the inhibition is 2.35%.

In the case of `CC(C)c1ccc(CCNC(=O)c2cccc(S(=O)(=O)N3CCN(C)CC3)c2)cc1`, the inhibition was -4.06%.

On to `O=C1CCN(CCc2ccccc2)CCN1[C@H](CSc1ccccc1)Cc1ccccc1`, for which the inhibition was 13.6%. Consider `CCCN1CCC(=O)N([C@H](CSc2ccc(OC)cc2)Cc2ccccc2)CC1`, for which the inhibition was 0.11%.

As for `Cc1cc(C(=O)CSc2nc(N)cc(N)n2)c(C)n1CC1CCCO1` (stereo not given), the inhibition was -3.69%. The figure for `CCn1c(=O)c2cc(C(=O)NC(C)C)sc2c2ccccc21` is -0.74%; for `Cc1c(OCc2nn[nH]n2)ccc2c3c(c(=O)oc12)CCCC3` it is -3.72%. The result for `COc1ccccc1OCC(=O)Nc1ccc(S(=O)(=O)N(C)c2ccccc2)cc1` reads -13.2%; that for `COc1ccccc1-c1cc(C(F)(F)F)nc(S(C)(=O)=O)n1`, 2.66%. The result for `COc1nc(-c2ccccc2)cc(C(F)(F)F)n1` reads -3%. As to `O=C(NC(=S)Nc1ccc(CN2CCOCC2)cc1)c1cc2ccccc2o1`, the inhibition is 68.5%. The result for `COc1ccc(-n2c(-c3ccc(Br)cc3)n[nH]c2=S)cc1` reads 7.43%; that for `C=CCN(c1nc(C)cc(OC)n1)S(=O)(=O)c1ccccc1`, -6.07%. Consider `CC(OC(=O)/C=C/c1ccc2ccccc2n1)C(=O)Nc1ccc(S(N)(=O)=O)cc1` (stereo not given), for which the inhibition is 11.9%. The figure for `CC(OC(=O)/C=C/c1ccc2ccccc2n1)C(=O)N(C)c1ccccc1` (stereo not given) is -4.67%; for `NC(=O)c1ccccc1OCC(=O)Nc1cccnc1Cl` it is 2.44%; for `CCCc1ccc(Oc2cc(N3CCOCC3)nc(-c3ccccc3)n2)cc1` it is 17.9%. For the compound `O=C(O)c1cccc(N/N=C/c2cc(Br)cc(Br)c2O)c1`, the inhibition was -15.9%. The figure for `CN(/N=C/c1cc(Br)cc(Br)c1O)c1ccccc1` is 3.99%. The result for `Cc1ccc(C(=O)Nc2ccccc2C(=O)N2CCCCC2C)cc1` (stereo not given) reads -0.75%; that for `COCC(=O)Nc1ccc(N2CCOCC2)c(S(=O)(=O)Nc2ccccc2OC)c1`, 1.36%; that for `CCCCn1c2c(c(=N)c3c1CCC3)CCC2`, -1.93%. The figure for `CCCCCCn1c2c(c(=N)c3c1CCC3)CCC2` is -4.99%; for `Cc1ccc(OCC(=O)OCc2c(C)noc2C)cc1C` it is 3.24%; for `Cc1noc(C)c1COC(=O)COc1ccc(C#N)cc1` it is 6.51%.

As to `O=C(COC(=O)/C=C/c1ccc(F)cc1)NCC1CCCO1` (stereo not given), the inhibition is 6.52%.

Take `COc1ccc(/C=C/C(=O)OCC(=O)NCC2CCCO2)cc1` (stereo not given): the inhibition is 2.24%.

For the compound `Cc1noc(C)c1CSc1nnc(-c2ccccc2)n1N`, the inhibition was 6.07%. The result for `CCOC(=O)Nc1ccc(C)cc1Br` reads -1.99%. The figure for `CCc1cc(C(=O)Nc2ccccc2)cs1` is -4.05%. The figure for `COc1ccc(NC(=O)c2nc[nH]c2C(=O)N(C)Cc2ccccc2)cc1` is 9.08%. `NC1=NC(=O)/C(=C/C=C/c2cccs2)S1`: the inhibition was 18.7%. The result for `COc1ccc(C(=O)Nc2c(N)nc(SCC(=O)NCC3CCCO3)[nH]c2=O)cc1` (stereo not given) reads 11.2%; that for `CCN(CC)C(=O)c1sc2nc(Cc3ccccc3)[nH]c(=O)c2c1C`, 4.02%; that for `CCN(CC)C(=O)c1sc2nc(-c3ccncc3)[nH]c(=O)c2c1C`, -4.66%. As to `COc1ccc(-n2c(O)c(/C=C3\C=Nc4ccc(Br)cc43)c(=O)[nH]c2=O)c(OC)c1`, the inhibition is -3.48%. As to `CCn1c(CSc2nnc(-c3ccc4c(c3)OCO4)o2)nc2cc(S(=O)(=O)N(C)C)ccc21`, the inhibition is -2.02%. The result for `O=C(c1cc(-c2cccc(Cl)c2)nc2ccccc12)N1CCCC1` reads 4.01%; that for `COc1ccc(OC)c(C2CC(c3c(-c4ccccc4)c4cc(Cl)ccc4[nH]c3=O)=NN2S(C)(=O)=O)c1` (stereo not given), 44.4%; that for `COc1ccc(C2CC(c3c(-c4ccccc4)c4cc(Cl)ccc4[nH]c3=O)=NN2S(C)(=O)=O)cc1OC` (stereo not given), 7.95%.

For the compound `O=C(NCc1cccnc1)c1noc2c1CCCC2`, the inhibition was -1.71%.
